Source: PubChem BioAssay (National Center for Advancing Translational Sciences (NCATS))
JMJD2A Tudor inh: blocks the human JMJD2A Tudor domain; O75164; AlphaScreen JMJD2A-Tudor / H3K4me3 peptide binding; Potency, µM (doses to about 114 µM), without a hit: at the top dose activity change, negative = inhibition, hits mostly inhibitors; 4.4% of 390,000 active; further: potency means the concentration at half of the fitted maximal effect; on the % scale 0 is the no-effect control and ±100 the full control effect; nearly all actives have a fitted effect of over 50% in size
BAZ2B block: inhibitors of human BAZ2B bromodomain. Potency, µM (highest dose often 114 µM), for inactives: at the top dose activity change, negative = inhibition, most hits filed as inhibitors. Q9UIF8. AlphaScreen BAZ2B-H3K14Ac peptide displacement. 4.4% of 360,000 active; further: potency means the concentration at half of the fitted maximal effect; on the % scale 0 is the no-effect control and ±100 the full control effect; nearly all actives have a fitted effect of over 60% in size
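BAZ2B 50 nM plus b-H3(5-23)K14Ac 50 nM, PBS pH 7.4/0.01% Tween-20, 30 min RT; compound added (max 110 uM), 30 min RT; streptavidin donor/Ni-chelate acceptor beads 10 ug/mL final, 20 min dark; AlphaScreen read.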
HP1b chromo inh: blocks HP1-beta chromodomain binding to methylated histone tails; P83916; AlphaScreen HP1-beta / biotin-H3K9me3 peptide binding; Potency, µM (highest dose often 114 µM), for the others: top-dose activity change, negative = inhibition, hits mostly inhibitors; 0.56% of 390,000 active; AID 540317; further: potency means the concentration at half of the fitted maximal effect; nearly all actives have a fitted effect of over 70% in size
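HP1-beta protein (50 nM final) preincubated 30 min at room temperature with biotinylated H3(1-18)K9me3 peptide (50 nM) in PBS pH 7.4, 0.01% Tween-20, then compound added for 30 min. AlphaScreen streptavidin donor/nickel chelate acceptor beads (10 ug/mL final), 30 min dark, luminescence read.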
G9a inh: inhibitors of human histone lysine methyltransferase G9a. G9a H3K9 monomethylation, AlphaScreen, 2 h. AID 504332. Potency, µM (titrated, usually from 102 µM), for the others: top-dose activity, negative = inhibition, most hits filed as inhibitors. Q96KQ7. 8.8% of 350,000 active; further: potency means the concentration at half of the fitted maximal effect; on the % scale 0 is the no-effect control and ±100 the full control effect; nearly all actives have a fitted effect of over 75% in size
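G9a (20 nM) was preincubated 15 min with compound, then reacted 2 h at room temperature with 500 nM biotin-H3K9 peptide and 20 µM SAM. Monomethyl-H3K9 detected by AlphaScreen using anti-H3K9me1 antibody.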
PLK1 PBD inh: PLK1 (human) polo-box domain binding inhibition; Plk1 PBD binding of FITC phosphopeptide, fluorescence polarization; 2.8% of 360,000 active; Potency, µM, inactives show max response, negative = inhibition, actives largely listed as inhibitors; further: potency means the concentration at half of the fitted maximal effect; series mostly up to about 57 µM; on the % scale 0 is the no-effect control and ±100 the full control effect; nearly all actives have a fitted effect of over 65% in size
Target sequence (P53350 whole entry, looked up, the tested form may be a part): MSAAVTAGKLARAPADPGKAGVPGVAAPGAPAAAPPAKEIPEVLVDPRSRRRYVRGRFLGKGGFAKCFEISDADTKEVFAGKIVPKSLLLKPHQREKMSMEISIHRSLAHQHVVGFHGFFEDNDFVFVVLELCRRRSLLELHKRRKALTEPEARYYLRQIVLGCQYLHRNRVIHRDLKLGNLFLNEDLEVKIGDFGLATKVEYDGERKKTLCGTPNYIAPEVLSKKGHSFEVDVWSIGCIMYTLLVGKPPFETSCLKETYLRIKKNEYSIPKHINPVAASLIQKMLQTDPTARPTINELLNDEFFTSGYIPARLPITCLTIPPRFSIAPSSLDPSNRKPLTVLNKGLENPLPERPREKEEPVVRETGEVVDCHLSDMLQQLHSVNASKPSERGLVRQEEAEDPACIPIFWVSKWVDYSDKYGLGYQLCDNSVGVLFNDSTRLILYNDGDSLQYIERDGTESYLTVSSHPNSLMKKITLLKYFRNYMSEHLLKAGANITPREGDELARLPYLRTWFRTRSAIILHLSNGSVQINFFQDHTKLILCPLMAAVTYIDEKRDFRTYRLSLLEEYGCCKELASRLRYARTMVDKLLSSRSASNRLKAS
PI5P4K alpha inh: inhibitors of human PI5P4K alpha | P48426 | 1.2% of 330,000 active | PI5P4Kalpha enzyme, ADP-Glo luminescence, 60 min; hits give low values | max response, %; active means max response of -50% or lower; inconclusive means between -30% and -50%; inactive means -30% or higher; further: value at the top dose of about 77 µM; on the % scale 0 is the no-effect control and ±100 the full control effect
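ADP-Glo luminescence end-point read after a 60 min room-temperature kinase reaction of PI5P4Kalpha plus substrate, initiated with ATP at 5 microM final. Buffer: 0.038 M HEPES pH 7.4, EGTA, 0.1% CHAPS, 5% DMSO.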
* marks the source's active call; other numbers are inactive results; ? = inconclusive; / = not tested or not shown; [ ] = remark or other dose. A selection: hits, their analogues and other compounds. The true share with any hit is near 12%. Unless noted, the call rests on the fitted dose curve; in most records, active means well fitted curve in the direction sought with a large enough effect; inconclusive means small, poorly fitted or top-dose-only effect, or another doubt; inactive means no such curve, though single readings can be large; an effect the other way counts as inactive or inconclusive.

SMILES	JMJD2A Tudor inh	BAZ2B block	HP1b chromo inh	G9a inh	PLK1 PBD inh	PI5P4K alpha inh
CC(=O)c1cccc(NC(=O)/C(=C\c2ccco2)NC(=O)c2ccco2)c1	-8%	-11%	15%	11%	-14%	1
CC(=O)c1ccc(NC(=O)/C(=C\c2ccco2)NC(=O)c2ccco2)cc1	-28%	-1%	18%	50µM*	-4%	2
C(=N\N1CCN(Cc2ccccc2)CC1)/c1ccc(-c2ccccc2)cc1	-22%	-12%	20%	-8%	-4%	7
Cc1cccc(NC(=S)N(CCCN2CCCC2)Cc2cccn2Cc2ccc(Cl)cc2)c1	?	?	-15%	45µM*	5%	4
CCN(CC)C(=O)CC(c1ccc(N(C)C)cc1)c1c(OC)cc(OC)c2ccc(=O)oc12 (stereo unspecified)	45µM*	?	-18%	?	-13%	1
COc1cc(C(=O)OCc2cc(=O)n3nc(C4CCCCC4)sc3n2)cc(OC)c1OC	-13%	-8%	-11%	8%[59 µM]	/	/
C#CCOCCOCCOCCNc1nc(N2CCN(C(=O)[C@H](CCCCN)n3cc([C@@H](N)CC(C)C)nn3)CC2)nc(N2CCN(C(=O)[C@H](Cc3ccc(O)cc3)n3cc([C@@H](N)CC(C)C)nn3)CC2)n1	79µM*	56µM*	-7%	4%[12.7 µM]	-14%	-2
S=c1[nH]nc(-c2ccccc2)n1/N=C/c1cccs1	18µM*	-38%	-10%	0.56µM*	-21%	/
COc1cccc(C(=O)Nc2ccccc2)c1	1%[57.1 µM]	12%	53%	0%[2.33 µM]	-6%	-9
CSc1ccc(NC(=O)NCCN2CCc3ccccc3C2)cc1	?	?	-5%	?	-1%	/
O=C(COC(=O)c1cc2c(s1)CCC2)Nc1ccc(F)cc1	14µM*	50µM*	40µM*	?	-27%	?
CCc1sc(-c2cc3ccccc3oc2=O)nc1-c1ccc(C)cc1	139%[57.1 µM]	/	185%[57 µM]	/	/	/
COc1ccc(CC(=O)NC(C)c2nnc(SCC(=O)c3ccc(Br)cc3)n2C)cc1 (stereo unspecified)	-11%	-25%	10%	40µM*	-6%	/
O=C(Nc1ccc(-n2cccn2)cc1)C1CCN(Cc2ccccn2)CC1	22µM*	?	21%	35µM*	-4%	-4
CC1=NN(c2ccccc2)C(=O)/C1=C\N1CC(C)OC(C)C1 (stereo unspecified)	-30%	?	14%	79µM*	-8%	1
COc1ccc(NCc2nnc(SCC(=O)c3ccc(C)cc3)o2)cc1	?	?	-23%	14µM*	?	2
O=C(Cn1cc(S(=O)(=O)Cc2ccccc2Cl)c2ccccc21)Nc1ccc(F)cc1F	-9%	4%	13%	5%[59 µM]	/	/
COc1ccc(OCC(=O)NC(=S)Nc2ccc(N3CCOCC3)c(Cl)c2)cc1	-25%	?	-18%	?	?	/
COc1cccc(CNC(=O)Cn2c(SCC(=O)Nc3ccc(C)c(C)c3)nc3ccccc32)c1	-8%	-5%	22%	17%[59 µM]	/	/
O=C(N/N=C/c1ccoc1)c1ccccc1	-26%	56µM*	2%	-44%	-8%	?
CC(=O)n1cc(C2CC(=O)OC3=C2CC(=O)C(C)(C)C3)c2ccccc21 (stereo unspecified)	/	/	/	/	-28%	-7
CCN1CCN(CCCN(Cc2ccco2)C(=S)Nc2cc(Cl)ccc2C)CC1	-8%	-9%	4%	28µM*	24µM*	-5
CC(C)(C)C(=O)Nc1nnc(SCc2ccc(F)cc2)s1	6%	6%	27%	8%	-1%	1
O=C(Cc1nnc(CNC(=O)c2ccccc2)o1)Nc1cc(C(F)(F)F)ccc1Cl	-8%	/	/	/	/	/
S=c1[nH]ncn1NCc1cccc(Br)c1	16µM*	/	18%	/	-29%	-3
CC1(C)SC2C(N3C(=O)C(c4ccccc4)NC3(C)C)C(=O)N2C1C(=O)O (stereo unspecified)	/	/	/	6%[2.33 µM]	/	/
CC(C)CCn1nnnc1C(c1ccc(F)cc1)N1CCN(C(=O)c2ccco2)CC1 (stereo unspecified)	-12%	-35%	45%	50µM*	-8%	-6
CCCS(=O)(=O)c1ncc(Cl)c(C(=O)Nc2ccc(S(=O)(=O)Nc3ncccn3)cc2)n1	-3%	-18%	63%	18µM*	?	-4
COc1ccc(S(=O)(=O)Nc2ccc(F)cc2)cc1N(C)S(=O)(=O)c1ccc(Cl)cc1	-22%	-27%	43%	6%	-4%	/
COc1cc(C2C(C#N)=C(N)Oc3n[nH]c(-c4cccnc4)c32)ccc1OCC(N)=O (stereo unspecified)	-15%	-16%	20%	9%	-25%	-17
